Experimental findings from PubChem BioAssay (Tox21) are described below.

Experiment [1] is described as follows: Nuclear factor erythroid 2-related factor 2/antioxidant responsive element (Nrf2/ARE) small molecule agonists: luciferase reporter gene qHTS assay in human keratinocytes (AID 1919969; further: nearly all actives have a fitted effect of over 35% in size; further: potency means the concentration at half of the fitted maximal effect). (Reporter assays use an easily measured gene product as a stand-in for the process of interest.)
Experiment [2] addresses Gonadotropin-releasing hormone receptor (Homo sapiens) (UniProt P30968). As to the kind of experiment: Human gonadotropin-releasing hormone receptor (GnRHR) small molecule agonists, calcium flux assay in GnRHR-HEK293 cells (AID 1920063). Further: nearly all actives have a fitted effect of over 35% in size. In outline: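 HEK293 cells stably expressing human GnRHR were plated 18 h at 37 °C, loaded with calcium dye 1 h at 37 °C, then given compound in agonist mode; fluorescence (Ex/Em 480/540) read kinetically for 3 min at 1 s intervals.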
In general terms: Calcium assays in cells follow changes in intracellular calcium, usually with a dye or a luminescent sensor.

For experiment [3], the target named is KiSS-1 receptor (Homo sapiens) (UniProt Q969F8). Kind of experiment: Human kisspeptin (KISS1R) small molecule agonists, calcium flux assay in KISS1R-HEK293 cells (AID 1920064; active means well fitted activation curve with a large enough effect in the repeat runs). In short, it runs like this:
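HEK293 cells stably expressing human KISS1R were plated 18 h at 37 °C, loaded with calcium dye for 1 h at 37 °C, then given compound by pin tool. Fluorescence (Ex/Em 480/540) was read kinetically for 3 min.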

Experiment [4] is described as follows: G protein-coupled receptor (GPCR) small molecule agonists, calcium flux assay: HEK293 wild type cell line counter screen (AID 1920065). In outline:
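Cells were plated and cultured 18 h at 37 C/5% CO2, then loaded with calcium dye for 1 h at 37 C. Compounds in DMSO were pin-transferred in agonist mode, and fluorescence (Ex/Em 480/540) was read kinetically for 3 min at 1 s intervals.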

A short description of experiment [5]: p53 small molecule agonists, cell-based qHTS assay with human liver microsomes (AID 1963577). In outline:
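p53RE-bla cells, 4,000/well, compound added after 5 h, with human liver microsomes 0.5 mg/mL and NADPH 0.5 mg/mL final; 16 h at 37 C, then LiveBLAzer 2 h RT, fluorescence.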
Background: qHTS replaces the single test concentration by a dilution series.

A short description of experiment [6]: p53 small molecule agonists, cell-based qHTS assay with rat liver microsomes (AID 1963578). In short, it runs like this:
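p53RE-bla cells, 4,000/well, pre-incubated 5 h, then given compounds plus rat liver microsomes (0.5 mg/mL final) and NADPH (0.5 mg/mL final). Incubation 16 h at 37 C; beta-lactamase reporter read by LiveBLAzer fluorescence after 2 h at room temperature.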

Experiment [7] can be described thus: p53 small molecule agonists, cell-based qHTS assay with human liver microsomes: qHTS cell viability counter screen (AID 1963579). Further: nearly all actives have a fitted effect of over 45% in size. In short, it runs like this: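 p53RE-bla cells, 4,000/well, dosed 5 hours after plating, with human liver microsomes (0.5 mg/mL final) plus NADPH (0.5 mg/mL final), 16 hours at 37 C. Viability read as CellTiter-Glo luminescence after 30 min at room temperature.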

The nature of experiment [8]: p53 small molecule agonists, cell-based qHTS assay with rat liver microsomes: qHTS cell viability counter screen (AID 1963580). Further: nearly all actives have a fitted effect of over 45% in size. In outline:
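Viability is assessed in parallel with the p53 reporter read: HCT-116 p53RE-bla cells receive compounds plus rat microsomes and NADPH (0.5 mg/mL final apiece), incubate 16 h at 37 C, and then CellTiter-Glo luminescence is recorded.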

The nature of experiment [9]: p53 small molecule agonists, cell-based qHTS assay: qHTS cell viability counter screen (AID 1963581). Further: nearly all actives have a fitted effect of over 45% in size. In outline:
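p53RE-bla HCT-116 cells were exposed to compounds for 16 h at 37 C; after the beta-lactamase FRET read in the same wells, CellTiter-Glo was added and luminescence (intracellular ATP) read after 30 min at room temperature.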

Experiment [10] in a line: p53 small molecule agonists, cell-based qHTS assay (AID 1963582; active means well fitted activation curve with a large enough effect in the signal ratio in the repeat runs, not every such curve was filed as active; the % refers to the signal ratio). In outline:
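p53RE-bla beta-lactamase reporter cells rested 5 h at 37 C/5% CO2, then received compounds in DMSO by pin transfer and were incubated 16 h at 37 C. LiveBLAzer B/G FRET substrate was loaded for 2 h at room temperature before fluorescence reading.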

Experiment [11] deals with 5-hydroxytryptamine receptor 2A (Homo sapiens) (UniProt P28223). As to the kind of experiment: 5-hydroxytryptamine receptor 2A (HTR2A) small molecule antagonists, cell-based qHTS assay (AID 1963586). Further: nearly all actives have a fitted effect of over 45% in size. In short, it runs like this: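 Antagonist-mode intracellular calcium assay: DOI (4 nM) added after 5 min compound pre-incubation at room temperature to dye-loaded HTR2A-CHO cells. Fluorescence followed for 3 min, sampled every second.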

For experiment [12] the target is unchanged. Kind of experiment: 5-hydroxytryptamine receptor 2A (HTR2A) small molecule agonists, cell-based qHTS assay (AID 1963587). Further: nearly all actives have a fitted effect of over 30% in size. In short, it runs like this: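 CHO cells stably expressing human HTR2A, plated 18 h, loaded with calcium dye 1 h at 37 C. Agonist mode: compounds added and intracellular calcium fluorescence recorded kinetically for 2 min at 1 sec intervals.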

In experiment [13] the target is Muscarinic acetylcholine receptor M1 (Homo sapiens) (UniProt P11229). As to the kind of experiment: Cholinergic receptor muscarinic 1 (CHRM1) small molecule antagonists, cell-based qHTS assay (AID 1963588). Further: nearly all actives have a fitted effect of over 40% in size. In outline:
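CHRM1-CHO calcium-flux assay, antagonist mode. Cells were seeded 18 h, dye-loaded 1 h at 37 C and given compound for 5 min at RT, then acetylcholine was added at 50nM. FDSS fluorescence was read 3 min; 15 concentrations, three runs.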

For experiment [14] the target is unchanged. Kind of experiment: Cholinergic receptor muscarinic 1 (CHRM1) small molecule agonists, cell-based qHTS assay (AID 1963589). Further: nearly all actives have a fitted effect of over 35% in size. In outline:
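CHO cells stably expressing human CHRM1, seeded 18 h at 37 C/5% CO2, dye-loaded 1 h at 37 C, then given compound in agonist mode; intracellular calcium fluorescence read kinetically at 1 s intervals. Fifteen concentrations, three independent runs.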

Experiment [15] in a line: cAMP Responsive Elements (CRE) small molecule agonists, cell-based qHTS assay (AID 1963590). In outline: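 CRE-bla HEK 293T cells in DMEM with 10% dialyzed FBS, NEAA, pyruvate and 25 mM HEPES were plated 18 h at 37 C/5% CO2, then exposed to compounds in DMSO for 3 h before LiveBLAzer B/G FRET substrate addition.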
Experiment [16] in a line: cAMP Responsive Elements (CRE) small molecule antagonists, cell-based qHTS assay (AID 1963591; active means well fitted inhibition curve with a large enough effect in the signal ratio in the repeat runs, not every such curve was filed as active; the % refers to the signal ratio). In short, it runs like this: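 CRE-bla HEK293T cells were plated 18 h at 37 °C/5% CO2, pinned with compound in DMSO, then stimulated with NKH477 at 0.25 uM final for 3 h. LiveBLAzer B/G FRET substrate was added and plates incubated 2 h at room temperature.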
Experiment [17] deals with Beta-2 adrenergic receptor (Homo sapiens) (UniProt P07550). As to the kind of experiment: Adrenergic beta2 receptor (ADRB2) small molecule antagonists, cell-based qHTS assay (AID 1963592). Further: series mostly up to about 92 µM; nearly all actives have a fitted effect of over 50% in size. In outline:
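Cells (CHO, stable ADRB2 overexpression) incubated 18-20hr at 37C; compounds added from DMSO; agonist mix (1nM isoproterenol, 100uM IBMX, 25uM Ro-20-1724) added; 0.5hr RT; d2-cAMP and anti-cAMP-cryptate added; 1hr RT; 665/615 nm read.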

For experiment [18] the target is unchanged. Kind of experiment: Adrenergic beta2 receptor (ADRB2) small molecule agonists, cell-based qHTS assay (AID 1963593).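 Further: CHO cells stably overexpressing human ADRB2.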 In outline:
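CHO cells stably over-expressing ADRB2 were plated overnight at 37C, then dosed with compounds plus a stimulation mix containing 100uM IBMX and 25uM Ro-20-1724 for 0.5hr at room temperature. cAMP was measured by HTRF competition, 1hr.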

In experiment [19] the target is D(2) dopamine receptor (Homo sapiens) (UniProt P14416). Kind of experiment: Dopamine D2 receptor (DRD2) small molecule agonists, cell-based qHTS assay (AID 1963594). Further: nearly all actives have a fitted effect of over 35% in size. In short, it runs like this:
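HEK293 cells stably expressing human DRD2, pre-treated with PDE inhibitor Ro20-1724 (0.1 mM final) and compound 10 min at room temperature, then stimulated with NKH477 (200nM […]) for 30 min. cAMP read by HTRF (665/620 nm).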

Experiment [20] has the same target. Kind of experiment: Dopamine D2 receptor (DRD2) small molecule antagonists, cell-based qHTS assay (AID 1963595; active means well fitted inhibition curve with a large enough effect in the signal ratio in the repeat runs, with a control signal flat; the % refers to the signal ratio). In short, it runs like this:
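Human DRD2 antagonist qHTS measuring cAMP by HTRF. The cells are exposed to compound for 10 min, then to NKH477 (200 nM) and quinpirole (12 nM) for 30 min at RT, with Ro20-1724 (0.1 mM) present throughout.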

Unmarked numbers belong to inactive results. Results filed as inconclusive are left out. The source made the active and inactive calls. Unless noted, the call rests on the fitted dose curve.
On the % scale 0 is the no-effect control and ±100 the full control effect.

KiSS-1 receptor (Homo sapiens), sequence (Q969F8 whole entry, looked up): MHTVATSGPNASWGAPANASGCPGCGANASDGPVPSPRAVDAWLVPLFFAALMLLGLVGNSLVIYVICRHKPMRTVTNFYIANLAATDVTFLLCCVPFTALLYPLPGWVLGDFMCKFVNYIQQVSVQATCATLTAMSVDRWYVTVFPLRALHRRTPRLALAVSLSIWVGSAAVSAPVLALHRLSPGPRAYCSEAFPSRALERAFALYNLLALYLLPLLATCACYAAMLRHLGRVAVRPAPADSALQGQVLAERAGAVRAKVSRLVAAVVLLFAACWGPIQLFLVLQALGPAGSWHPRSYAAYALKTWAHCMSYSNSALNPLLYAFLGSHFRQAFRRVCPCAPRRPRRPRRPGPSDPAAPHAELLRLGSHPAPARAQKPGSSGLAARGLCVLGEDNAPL
Beta-2 adrenergic receptor (Homo sapiens), sequence (P07550 whole entry, looked up): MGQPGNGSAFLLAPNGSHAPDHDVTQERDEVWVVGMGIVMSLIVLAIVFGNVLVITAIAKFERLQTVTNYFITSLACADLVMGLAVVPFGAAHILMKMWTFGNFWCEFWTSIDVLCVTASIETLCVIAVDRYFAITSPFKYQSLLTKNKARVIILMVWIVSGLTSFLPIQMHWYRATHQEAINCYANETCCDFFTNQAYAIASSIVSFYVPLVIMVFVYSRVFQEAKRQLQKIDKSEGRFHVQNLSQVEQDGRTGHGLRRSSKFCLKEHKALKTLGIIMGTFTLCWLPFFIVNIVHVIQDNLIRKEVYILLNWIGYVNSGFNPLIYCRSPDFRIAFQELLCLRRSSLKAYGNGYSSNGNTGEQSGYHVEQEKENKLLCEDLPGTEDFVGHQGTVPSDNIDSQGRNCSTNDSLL
5-hydroxytryptamine receptor 2A (Homo sapiens), sequence (P28223 whole entry, looked up): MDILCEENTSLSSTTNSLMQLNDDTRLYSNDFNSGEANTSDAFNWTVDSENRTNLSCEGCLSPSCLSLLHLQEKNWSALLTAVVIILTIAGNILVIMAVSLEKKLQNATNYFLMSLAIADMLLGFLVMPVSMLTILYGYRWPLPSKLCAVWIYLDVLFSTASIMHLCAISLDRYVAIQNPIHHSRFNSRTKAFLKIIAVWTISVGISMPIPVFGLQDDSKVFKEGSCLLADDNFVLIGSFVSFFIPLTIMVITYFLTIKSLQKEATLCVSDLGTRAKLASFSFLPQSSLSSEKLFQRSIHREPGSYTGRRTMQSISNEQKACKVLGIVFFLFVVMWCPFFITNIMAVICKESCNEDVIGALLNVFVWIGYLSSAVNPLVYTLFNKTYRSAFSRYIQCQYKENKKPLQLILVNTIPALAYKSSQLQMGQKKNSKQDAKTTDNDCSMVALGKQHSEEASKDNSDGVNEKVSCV
Gonadotropin-releasing hormone receptor (Homo sapiens), sequence (P30968 whole entry, looked up): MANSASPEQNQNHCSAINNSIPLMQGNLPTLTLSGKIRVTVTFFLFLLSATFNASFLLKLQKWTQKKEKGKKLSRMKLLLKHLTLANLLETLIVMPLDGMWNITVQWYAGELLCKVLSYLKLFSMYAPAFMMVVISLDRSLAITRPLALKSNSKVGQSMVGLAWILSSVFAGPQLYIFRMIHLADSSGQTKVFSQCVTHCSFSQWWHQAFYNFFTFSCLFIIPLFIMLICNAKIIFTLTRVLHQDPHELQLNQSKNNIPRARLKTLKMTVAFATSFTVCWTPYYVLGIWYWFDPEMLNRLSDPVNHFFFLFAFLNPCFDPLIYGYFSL
Muscarinic acetylcholine receptor M1 (Homo sapiens), sequence (P11229 whole entry, looked up): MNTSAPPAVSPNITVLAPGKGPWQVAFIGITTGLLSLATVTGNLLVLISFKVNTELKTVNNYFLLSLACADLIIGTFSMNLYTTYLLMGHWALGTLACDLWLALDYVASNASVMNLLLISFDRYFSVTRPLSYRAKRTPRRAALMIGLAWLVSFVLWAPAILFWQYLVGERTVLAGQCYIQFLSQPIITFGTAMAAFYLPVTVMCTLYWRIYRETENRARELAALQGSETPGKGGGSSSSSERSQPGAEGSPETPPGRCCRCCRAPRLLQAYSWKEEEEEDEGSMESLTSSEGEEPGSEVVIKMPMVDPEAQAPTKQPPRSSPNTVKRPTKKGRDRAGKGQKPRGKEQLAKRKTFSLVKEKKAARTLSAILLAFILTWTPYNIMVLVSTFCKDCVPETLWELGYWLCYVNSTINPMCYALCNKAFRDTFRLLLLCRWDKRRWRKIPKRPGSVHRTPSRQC
D(2) dopamine receptor (Homo sapiens), sequence (P14416 whole entry, looked up): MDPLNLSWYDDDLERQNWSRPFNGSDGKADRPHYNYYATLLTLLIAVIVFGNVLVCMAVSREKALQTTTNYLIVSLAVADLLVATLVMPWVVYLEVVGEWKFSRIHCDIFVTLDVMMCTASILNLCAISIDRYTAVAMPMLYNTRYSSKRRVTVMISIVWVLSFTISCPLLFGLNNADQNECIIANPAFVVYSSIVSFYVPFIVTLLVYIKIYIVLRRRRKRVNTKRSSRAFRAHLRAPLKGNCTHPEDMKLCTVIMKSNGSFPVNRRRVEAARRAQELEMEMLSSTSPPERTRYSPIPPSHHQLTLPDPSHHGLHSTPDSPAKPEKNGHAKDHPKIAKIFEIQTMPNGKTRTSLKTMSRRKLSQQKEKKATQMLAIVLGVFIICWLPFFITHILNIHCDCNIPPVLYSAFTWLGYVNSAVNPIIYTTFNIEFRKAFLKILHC

On to `CC(C)(C)c1n[nH]c(=O)n(N)c1=O`, for which the Potency result in [1], in [2], in [3], in experiment [4], in experiment [5] and in [6] was “inactive” each time. In addition, the Potency entry in [7], in experiment [8], in experiment [9], in experiment [10], in experiment [11] and in experiment [12] was “inactive” throughout. The Potency result in experiment [13], in experiment [14], in experiment [15], in [16], in [17] and in [18] was “inactive” each time. The Potency result in [19] and in experiment [20] was “inactive” in each case.

With `COC(=O)c1ccc2cc(C(=O)OC)ccc2c1`, the activity, positive = activation in experiment [1] is 20.6% [at 19 µM]. Moreover, the activity change in [2] was 0.0273% [at 11.8 µM, active compounds read high]. For the same compound, the activation in experiment [3] is 2.25% [at 15.8 µM]; in [4], 0.0113% [at 11.8 µM]; in experiment [5], -11.1% [at 13.5 µM]; in experiment [6], -1.04% [at 13.6 µM]; in [10], -2.37% [at 13.5 µM]; in experiment [12], -0.775% [at 15.9 µM]. For the same compound, the activation is 0.0556% [at 15.8 µM] in experiment [14], -2.52% [at 19 µM] in experiment [15], 21.2% [at 19 µM] in experiment [18] and -0.16% [at 19 µM] in experiment [19]. Also, the activity change, negative = cytotoxicity in experiment [7] was -6.68% [at 13.5 µM]; in [8] it was -1.51% [at 13.5 µM]; in experiment [9], 11% [at 13.5 µM]. The activity, negative = inhibition in experiment [11] was 2.21% [at 12.7 µM]; in [13], -8% [at 12.6 µM]. Also, the activity change, negative = inhibition was -4.98% [at 18.9 µM] in [16], -9.16% [at 19 µM] in experiment [17] and -2.05% [at 18.9 µM] in experiment [20].

For `CCC(C)NC(N)=O` (stereo not drawn), the Potency result in experiment [1], in experiment [2], in [3], in [4], in experiment [5] and in [6] was “inactive” throughout. Also, the Potency entry in experiment [7], in experiment [8], in experiment [9], in experiment [10], in experiment [11] and in [12] was “inactive” in each case. For the same compound, the Potency entry in experiment [13], in [14], in experiment [15], in experiment [18], in experiment [19] and in [20] was “inactive” each time.

For the compound `CCCCOCCOCCOCCCC`, the Potency result in experiment [1], in experiment [2], in [3], in [4], in experiment [5] and in experiment [6] was “inactive” each time. For the same compound, the Potency entry in [7], in experiment [8], in experiment [9], in [10], in experiment [11] and in experiment [12] was “inactive” in each case. Besides, the Potency result in experiment [13], in experiment [14], in experiment [16], in experiment [17], in experiment [18] and in experiment [19] was “inactive” throughout. In addition, the Potency result in [20] was “inactive”.

As to `Cc1ncc(CO)c(CN)c1O`, the Potency entry in experiment [1], in [2], in experiment [3], in experiment [4], in [5] and in experiment [6] was “inactive” each time. The Potency entry in experiment [7], in [8], in experiment [9], in experiment [10], in experiment [11] and in experiment [12] was “inactive” each time. Also, the Potency entry in experiment [13], in experiment [14], in experiment [15], in experiment [16], in [17] and in experiment [19] was “inactive” throughout. Besides, the Potency result in experiment [20] is “inactive”.

Turning to `CC[C@H](C)[C@@H](C(=O)O)n1sc2ccccc2c1=O`, the Potency in experiment [1] was 54.5 µM (active). Further, the Potency result in [2], in [3], in experiment [4], in experiment [5], in experiment [6] and in [7] was “inactive” in each case. For the same compound, the Potency entry in [8], in experiment [9], in [10], in [11], in experiment [12] and in experiment [13] was “inactive” in each case. The Potency result in experiment [14], in [15], in [16] and in experiment [19] was “inactive” each time.
